Screening results (PubChem BioAssay)
SMN2 splice up = enhancers of SMN2 splice variant expression. HEK293 SMN2-luciferase splicing reporter, luminescence, 30-36 h. Potency, µM (titrated, usually from 46.1 µM), usual class: activators. AID 1458. 210,000 tested, 2.8% active; further: nearly all actives have a fitted effect of over 55% in size
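HEK293 cells carry an SMN2 […]–luciferase reporter in which exon 7 inclusion puts luciferase in frame. Cells were plated 10-12 h before compound addition, then incubated 30-36 h at 37C. ONE-Glo luminescence was read; sodium butyrate at 4.5 mM final served as control.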
FLuc counter = inhibits or activates purified firefly luciferase, miR-21 counter-screen. Potency, µM (highest dose often 57.5 µM), actives largely listed as inhibitors. AID 588342. 360,000 tested, 6.9% active. purified FLuc, Km substrates, luminescence inhibition; further: nearly all actives have a fitted effect of over 55% in size
Target sequence (P08659 whole entry, looked up): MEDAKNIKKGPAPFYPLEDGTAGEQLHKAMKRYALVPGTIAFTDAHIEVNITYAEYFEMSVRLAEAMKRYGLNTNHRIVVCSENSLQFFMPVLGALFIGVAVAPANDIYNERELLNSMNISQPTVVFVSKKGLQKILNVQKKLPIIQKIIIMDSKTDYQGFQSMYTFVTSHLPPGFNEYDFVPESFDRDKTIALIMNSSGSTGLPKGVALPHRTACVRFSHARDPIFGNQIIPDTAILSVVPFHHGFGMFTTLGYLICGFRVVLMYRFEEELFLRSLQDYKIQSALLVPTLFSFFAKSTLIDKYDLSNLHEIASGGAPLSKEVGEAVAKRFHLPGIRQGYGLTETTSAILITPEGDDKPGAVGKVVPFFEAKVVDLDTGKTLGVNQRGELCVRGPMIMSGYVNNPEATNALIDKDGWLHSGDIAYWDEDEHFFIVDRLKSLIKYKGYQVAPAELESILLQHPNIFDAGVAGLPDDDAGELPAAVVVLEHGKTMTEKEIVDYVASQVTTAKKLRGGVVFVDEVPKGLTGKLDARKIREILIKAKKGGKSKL
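Purified P. pyralis luciferase (10nM final) with 10uM D-luciferin and 10uM ATP (Km levels) in 50mM Tris acetate pH 7.5, 10mM Mg acetate, 0.01% Tween-20, 0.05% BSA; qHTS 6-point titration, ~60 µM downward; luminescence read.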
KinaseGlo FLuc = Kinase-Glo luciferase inhibition (counter-screen). Q27757. Kinase-Glo luciferase, ATP luminescence, 8 min. Potency, µM (top dose mostly 38.3 µM), usual class: inhibitors. 200,000 tested, 0.28% active; further: nearly all actives have a fitted effect of over 60% in size
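Compound is pinned into ATP-containing buffer (10 uM ATP, imidazole pH 7.2, 7 mM MgCl2). Kinase-Glo luciferase reagent is then added. Light output is recorded following an 8-min room-temperature incubation.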
ELG1 genotox = induces genotoxicity in HEK293T cells with luciferase-tagged ELG1. HEK293T ELG1-luciferase reporter, luminescence, 16 h. Potency, µM (titrated, usually from 46 µM), most hits filed as activators. 330,000 tested, 1.3% active; further: nearly all actives have a fitted effect of over 60% in size
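Cells (2,000/well) expressing the ELG1-luciferase fusion are dosed by pin tool and kept 16 hr at 37 °C, 5% CO2. Signal comes from ONE-Glo luciferase reagent after 30 min at room temperature.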
Rab9 promoter act = activates the Rab9 promoter. Potency, µM (top dose mostly 9.22 µM), actives largely listed as activators. Huh7 Rab9 promoter-luciferase reporter, luminescence, 24 h. 320,000 tested, 2.8% active. AID 485297; further: nearly all actives have a fitted effect of over 60% in size
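Cells were plated at 1500 per well in reduced-serum medium with 10% FBS and left 2 h. Compound in DMSO was then added for 24 h at 37 °C. Reporter signal was read by luminescence after 10 min with luciferase detection reagent.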
NPC1 promoter act = NPC1 promoter activation; Huh7 NPC1 promoter luciferase reporter, 24 h; Potency, µM (highest dose often 9.22 µM), most hits filed as activators; 320,000 tested, 2.4% active; further: nearly all actives have a fitted effect of over 60% in size
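Huh7 cells stably carrying NPC1 promoter–luciferase, plated in Opti-MEM with 10% FBS for 2 h, were exposed to compound in DMSO for 24 h at 37 °C; luciferase reagent was added for 10 min and luminescence read.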
Numbers stand for hits; – = inactive; ? = inconclusive; · = no result shown; [ ] = dose if it differs, or a comment. This is a sample that favours compounds with a hit; in the whole collection about 7.3% have one here. The call rests on the fitted dose curve; in most records, active means well fitted curve in the direction sought with a large enough effect; inconclusive means small, poorly fitted or top-dose-only effect, or another doubt; inactive means no such curve, though single readings can be large; an effect the other way counts as inactive or inconclusive.

SMILES	SMN2 splice up	FLuc counter	KinaseGlo FLuc	ELG1 genotox	Rab9 promoter act	NPC1 promoter act
COc1ccccc1NC(=O)c1ccc2nsnc2c1	·	15µM	·	?	4µM	?
COC(=O)c1ccccc1NC(=O)NCCc1ccccc1OC	13µM	?	–	–	4µM	3.5µM
COc1ccc(OC)c(/C=C2\Oc3cc(OCC(=O)N4CCC[C@H]4C(=O)O)ccc3C2=O)c1	·	?	·	–	–	–
Cc1ccc(CNC(=O)c2cnc3ccccc3n2)cc1	·	–	·	–	–	–
CCc1ccc(OCC(=O)NNC(=O)Cc2cccs2)cc1	–	–	–	–	–	–
CN(C)c1ccc(/C=N/NC(=O)c2ccccc2Cl)cc1	22µM	17µM	–	?	–	–
O=C(c1cc2ccccc2oc1=O)N(Cc1ccccc1F)C1CCS(=O)(=O)C1 (stereo not given)	·	16.9µM	·	?	?	–
CCN1C(=O)/C(=C/N2CCc3ccccc3C2)SC1=S	·	23.9µM	·	–	?	?
COc1cc(C(=O)O)c2ccccc2n1	·	–	–	–	–	–
CC(C)C(=O)OCC(=O)Nc1ccc(N=Nc2ccccc2)cc1	11µM	?	–	21µM	0.79µM	2.5µM
CC(C)(C)Nc1nc2cc([N+](=O)[O-])ccc2o1	·	?	·	–	–	–
COCCNc1nnc(SCC(=O)Nc2nnc(-c3ccccc3)o2)s1	·	19µM	·	–	–	–
COc1ccc(-c2csc(NC3CCCCC3)n2)c(OC)c1	·	23.9µM	·	?	–	–
CC1CCCCN1C(=O)CSc1n[nH]c(-c2ccccc2Cl)n1 (stereo not given)	·	–	·	·	·	·
N/C(=N\OC(=O)c1ccc([N+](=O)[O-])cc1)c1ccc(Br)cc1	·	?	·	?	–	–
CCOc1ccccc1NS(=O)(=O)c1cc2[nH]c(=O)c(=O)[nH]c2cc1C	·	–	·	·	·	·
CC1C(=O)OC2C(O)C34C5CC(C(C)(C)C)C36C(OC(=O)C6O)OC4(C(=O)O5)C12O (stereo not given)	·	·	–	·	·	·
O=C(Nc1nc2c(F)c(F)c(F)cc2s1)c1ccco1	·	6µM	·	?	2.5µM	2.2µM
O=C(Nc1ccccc1)c1ccc(-c2ccc([N+](=O)[O-])cc2)o1	·	13µM	·	–	–	?
CCc1c(C)nc2[nH]nc(-c3ccccc3)n2c1=O	·	21.3µM	·	?	–	–
CCSc1nc2n(n1)C(c1ccc(CC)cc1)C(C(=O)Nc1ccccc1OC)=C(C)N2 (stereo not given)	·	–	·	·	·	·
COC(=O)c1c(NC(=O)c2ccc(OC)cc2OC)sc2c1CCCCC2	–	6µM	·	·	·	·
O=C(Cn1c(=O)n(Cc2ccc(C(=O)NCc3ccccc3Cl)cc2)c(=O)c2ccccc21)Nc1ccc(F)c(Cl)c1	–	–	·	·	·	·
O=C(Nn1c(O)c(C=C2N=c3ccccc3=N2)sc1=S)c1ccccc1Cl	–	15µM	–	–	–	–
Cc1ccccc1Cn1c2ccccc2c2cnn(CC(=O)NCCc3ccccc3)c(=O)c21	?	–	·	·	·	·
SMILES	SMN2 splice up	FLuc counter	KinaseGlo FLuc	ELG1 genotox	Rab9 promoter act	NPC1 promoter act
COc1ccccc1N=c1sc2ccccc2n1C	–	–	–	–	–	–
Cc1ccc(-c2nn3c(C)nnc3c3ccccc23)cc1S(=O)(=O)NC(C)(C)CO	?	–	–	21µM	–	–
CC(C)CNC(=O)c1cc(-c2ccc(Cl)c(Cl)c2)on1	–	–	–	–	4.47µM	?
O=C(c1cc(-c2ccco2)on1)N1CCOCC1	–	?	–	?	?	–
CC(=O)c1c(C)oc2c(Cl)cc(NS(=O)(=O)c3cc(C)c(C)cc3C)cc12	–	–	·	·	·	·
O=C(O)c1cccc(-c2ccc(/C=N/Nc3ccc([N+](=O)[O-])cc3)o2)c1	·	11µM	·	–	–	–
Cc1cc(/C=C2\SC(=S)N(Cc3ccco3)C2=O)c(C)n1-c1ccccc1	·	3µM	–	5.2µM	3.5µM	?
COc1ccc(C2C(=O)N(C3CCCCC3)CC(=O)N2CCc2ccc(OC)c(OC)c2)cc1 (stereo not given)	·	–	·	·	·	·
COc1ccc(OC)c(/C=N/NC(=O)c2cc3c(OC)c(OC)ccc3[nH]2)c1	–	4.8µM	–	–	–	–
O=C(O)c1ccc2c(c1)C(=O)/C(=C/c1ccccc1)C2=O	–	?	–	–	–	–
NC1(C(=O)NC2(C(=O)O)CCCC2)CCCC1	–[9.22 µM]	·	–[7.66 µM]	·	·	·
CCOC(=O)c1nn(-c2ccc3c(c2)OCCO3)cc1O	?	3µM	–	8.2µM	2.8µM	2.8µM
S=C(NCc1ccco1)Nc1ccc(Cl)cc1Cl	–	?	–	–	–	–
CS(=O)(=O)C1=NSC2=NC(=O)/C(=C\c3ccc(OS(=O)(=O)c4ccccc4)cc3)C(=N)N21	·	–	·	–	–	–
O=C(c1ccncc1)N1CCC2(CCCN(c3ncccn3)C2)CC1	–	·	–	·	·	·
N#C/C(=C\c1ccc2c(c1)OCCO2)C(=O)Nc1nccs1	·	0.6µM	·	–	–	–
CC(C)CCSc1nc2ccccc2[nH]1	14µM	11µM	–	?	3.5µM	3.5µM
CCn1c(SCC(=O)c2cc(C)n(-c3ccc(C(=O)OC)cc3)c2C)nnc1-c1cccnc1	–	15µM	–	–	–	–
CC(=O)Nc1ccc(SCc2ncc(-c3ccccc3)o2)cc1	·	13µM	·	?	0.71µM	1.4µM
COc1ccccc1-c1cc(-c2cc(Cl)ccc2O)n[nH]1	–	–	–	–	–	–
COc1ccc(C(O)c2ncc(C(F)(F)F)cc2Cl)cc1 (stereo not given)	·	–	·	–	–	–
Cc1ccc(C(=O)NCCc2cccc(Cl)c2)cc1[N+](=O)[O-]	–	27µM	–	–	–	–
O=C(CSc1cn(Cc2ccccc2)c2ccccc12)Nc1nccs1	?	0.85µM	–	4.6µM	2.5µM	3.2µM
Cc1nc2nc(-c3ccc(Cl)cc3Cl)nn2c(C)c1CCC(=O)Nc1ccc(F)cc1	–	?	·	·	·	·
CCOC(=O)c1sc(NC(=O)Nc2cccc(Cl)c2)cc1C	?	1.69µM	–	?	?	2.51µM
SMILES	SMN2 splice up	FLuc counter	KinaseGlo FLuc	ELG1 genotox	Rab9 promoter act	NPC1 promoter act
O=C(Nc1ccccc1)Nc1nncs1	–	?	–	–	–	–
O=C(NCc1cc([N+](=O)[O-])ccc1O)c1cccnc1Sc1ccccc1	·	16.9µM	·	–	–	–
C/C(=C\c1ccccc1)C(=O)n1nnc2ccccc21	–	19µM	–	–	–	–
O=C(Nc1ccc(Br)cc1)c1cc([N+](=O)[O-])cc([N+](=O)[O-])c1	·	–	·	–	–	–
N/C(=N\OC(=O)Cc1cccs1)c1ccccc1	–	15.1µM	–	?	–	?
Cn1c(=O)c2c(nc(N3CCOCC3)n2Cc2cccc(Br)c2)n(C)c1=O	–	–	·	·	·	·
